BAZ2B inh: blocks human BAZ2B; Q9UIF8; AlphaScreen BAZ2B-H3K14Ac peptide displacement; Potency, µM (highest dose often 114 µM), without a hit: at the top dose activity change, negative = inhibition, most hits filed as inhibitors; 360,000 compounds, 4.4% hits; also: % is scaled to controls: 0 for no effect and ±100 for the full control effect; nearly all actives have a fitted effect of over 60% in size
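Compounds, titrated to a top concentration of 110 uM, were incubated 30 min at room temperature with preformed BAZ2B/acetyl-K14 H3 peptide complex (50 nM each). Proximity signal was measured by AlphaScreen after 20 min with beads.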
HP1b chromo inh: inhibitors of HP1-beta chromodomain binding to methylated histone tails; P83916; Potency, µM (highest dose often 114 µM), for inactives: at the top dose activity change, negative = inhibition, hits mostly inhibitors; 390,000 compounds, 0.56% hits; AlphaScreen HP1-beta / biotin-H3K9me3 peptide binding; AID 540317; also: nearly all actives have a fitted effect of over 70% in size
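Compound inhibition of the preformed complex between 50 nM HP1-beta and 50 nM biotinylated H3K9me3 peptide was read by AlphaScreen. Buffer was PBS pH 7.4 with 0.01% Tween-20. Incubations ran 30 min at room temperature, with 10 ug/mL donor/acceptor beads.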
G9a block: G9a (human) methyltransferase inhibition; 350,000 compounds, 8.8% hits; AID 504332; Potency, µM (titrated, usually from 102 µM), for inactives: top-dose activity, negative = inhibition, usual class: inhibitors; G9a H3K9 monomethylation, AlphaScreen, 2 h; also: % is scaled to controls: 0 for no effect and ±100 for the full control effect; nearly all actives have a fitted effect of over 75% in size
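AlphaScreen read-out: biotin-H3K9 peptide (500 nM) methylation by 20 nM enzyme with 20 uM SAM, 2 h at room temperature after 15 min compound preincubation; anti-monomethyl H3K9 antibody plus donor/acceptor beads, 10 min dark.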
JMJD2A Tudor: JMJD2A Tudor domain (human) inhibition; O75164; Potency, µM (top dose mostly 114 µM), without a hit: at the top dose activity change, negative = inhibition, actives largely listed as inhibitors; 390,000 compounds, 4.4% hits; AlphaScreen JMJD2A-Tudor / H3K4me3 peptide binding; also: % is scaled to controls: 0 for no effect and ±100 for the full control effect; nearly all actives have a fitted effect of over 50% in size
Target sequence (O75164 whole entry, looked up, the tested form may be a part): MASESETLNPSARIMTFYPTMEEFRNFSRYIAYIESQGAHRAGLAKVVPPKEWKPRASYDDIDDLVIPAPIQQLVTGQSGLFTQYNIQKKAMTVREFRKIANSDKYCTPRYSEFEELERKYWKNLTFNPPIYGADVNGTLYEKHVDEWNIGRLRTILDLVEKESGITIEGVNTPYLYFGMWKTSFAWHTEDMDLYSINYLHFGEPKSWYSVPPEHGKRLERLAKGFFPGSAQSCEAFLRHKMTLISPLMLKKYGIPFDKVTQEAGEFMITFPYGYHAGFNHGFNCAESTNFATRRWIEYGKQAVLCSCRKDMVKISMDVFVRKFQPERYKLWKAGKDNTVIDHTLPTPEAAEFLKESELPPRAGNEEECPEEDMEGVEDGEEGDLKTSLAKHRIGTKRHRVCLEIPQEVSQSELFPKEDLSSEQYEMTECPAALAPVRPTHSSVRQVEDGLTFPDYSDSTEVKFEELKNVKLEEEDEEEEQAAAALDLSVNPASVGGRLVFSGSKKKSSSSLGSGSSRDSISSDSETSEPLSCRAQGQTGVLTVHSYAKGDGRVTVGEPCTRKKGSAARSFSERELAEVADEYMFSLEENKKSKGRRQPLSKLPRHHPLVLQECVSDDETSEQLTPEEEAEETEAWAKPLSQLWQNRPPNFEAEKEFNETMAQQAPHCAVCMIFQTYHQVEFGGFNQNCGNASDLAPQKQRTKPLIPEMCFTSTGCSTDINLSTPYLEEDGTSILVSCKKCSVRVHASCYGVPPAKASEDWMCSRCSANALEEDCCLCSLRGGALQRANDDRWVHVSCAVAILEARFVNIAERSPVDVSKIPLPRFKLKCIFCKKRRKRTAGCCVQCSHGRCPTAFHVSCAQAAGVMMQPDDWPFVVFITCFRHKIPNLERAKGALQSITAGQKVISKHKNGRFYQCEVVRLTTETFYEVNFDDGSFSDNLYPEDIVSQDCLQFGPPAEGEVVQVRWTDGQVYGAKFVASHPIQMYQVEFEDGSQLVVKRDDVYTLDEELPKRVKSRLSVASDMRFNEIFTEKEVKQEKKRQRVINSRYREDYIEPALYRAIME
L3MBTL1 inh: blocks human L3MBTL1; Potency, µM (highest dose often 57.1 µM), inactives show at the highest dose activity, negative = inhibition, most hits filed as inhibitors; AlphaScreen L3MBTL1–H3K9me1 peptide binding; Q9Y468; AID 485360; 230,000 compounds, 0.66% hits; also: % is scaled to controls: 0 for no effect and ±100 for the full control effect; nearly all actives have a fitted effect of over 60% in size
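L3MBTL1 50 nM + b-AHA-H3(1-15)K9me1 75 nM, 30 min RT; compound added, 30 min RT; streptavidin donor/Ni-chelate acceptor beads 10 ug/mL each final, 30 min RT dark; AlphaScreen read.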
Numbers without * were called inactive; ? = inconclusive; nt = no result given; [ ] = another dose, or the depositor's remark. A selection: hits, their analogues and other compounds. The true share with any hit is near 11%. Calls follow the shape of the dose curve; as a rule, active = well fitted inhibition curve with a large enough effect; inconclusive = small, poorly fitted or top-dose-only effect; inactive = no such curve, though single readings can be large or run the other way. Potency is read from the fitted curve at half-maximal effect.

SMILES	BAZ2B inh	HP1b chromo inh	G9a block	JMJD2A Tudor	L3MBTL1 inh
O=C(COc1ccc(F)cc1)Nc1nnc(S(=O)(=O)N2CCCC2)s1	-5%	52%	-3%[59 µM]	-9%	-1%
COc1ccc(N2CCC(CNC(=S)Nc3ccc(C)cc3C)C2)cc1 (centres undefined)	16µM*	?	?	28µM*	nt
COc1ccc(N=Cc2ccccc2O)cc1	nt	13%	nt	-18%	nt
Cc1cc2c(cc1S(=O)(=O)Nc1cccc(Cl)c1C)OCCN2C	-31%	17%	-14%[59 µM]	-17%	nt
O=C(CCc1ccccc1)NCc1ccccc1	5%	24%	9%	-13%	nt
CCOC(=O)C1=C(C)Nc2ccccc2S1	40µM*	?	nt	?	nt
CCCC(=O)Nc1ccc(Cl)c(NC(=O)c2ccco2)c1	6%	23%	-2%[59 µM]	-17%	-5%
CC(=O)C1=C(O)C(=O)N(c2ccc(O)cc2)C1c1ccccc1F (centres undefined)	2%	8%	79µM*	-20%	nt
CC1=NN(C(N)=S)C(=O)C1N=Nc1ccccc1 (centres undefined)	2%	26%	2%	-19%	16%
COc1ccc(CN2C(=O)c3cccnc3C2O)cc1 (centres undefined)	40µM*	-23%	?	?	nt
O=C1CC(=O)c2c1cccc2[N+](=O)[O-]	50µM*	nt	10µM*	nt	nt
COc1ccc(NC(=O)C(=O)c2cc(C)n(-c3ccc(C)cc3)c2C)cc1Cl	-11%	25%	-2%[59 µM]	-22%	nt
O=C(c1ccco1)N(CCC(c1ccccc1)c1ccco1)Cc1ccccc1 (centres undefined)	50µM*	-1%	?	56µM*	?
Cc1snc(SCC(=O)c2ccc(Cl)cc2)c1C#N	26%	21%	20µM*	27%	16%
COc1cc2c(cc1OC)CN(C(=O)c1ccc(Br)o1)CC2	-21%	16%	50µM*	-13%	-5%
CC(C)(C)c1ccc(OCC(=O)N(Cc2ccco2)Cc2ccccc2F)cc1	-30%	48%	35%[59 µM]	-19%	nt
CCN(CC)C(=O)C1CCCN(Cc2cccc(F)c2)C1 (centres undefined)	?	-46%	?	3.2µM*	4%
Cn1cc([N+](=O)[O-])c(C(=O)Nc2cc(Oc3cccnc3)cc([N+](=O)[O-])c2)n1	?	11%	45µM*	-19%	-1%
CSCC[C@H](NC(=O)[C@H](Cc1ccccc1)NC[C@@H](NC[C@@H](N)CS)C(C)C)C(=O)O	nt	nt	20µM*	nt	nt
Cc1nnc(NC(=O)c2ccc(S(=O)(=O)N3CCc4ccccc4C3)cc2)o1	79µM*	39%	-25%	-30%	46%
O=C(CN1C(=O)COc2ccc(S(=O)(=O)N3CCCCCC3)cc21)N1CCN(c2ccc(Cl)cc2)CC1	-2%	49%	2%[59 µM]	?	nt
COc1ccc(NC(=O)CC2C(=O)N(c3cccc(OC)c3)C(=O)N2CCC2=CCCCC2)cc1 (centres undefined)	-12%	35%	15%[59 µM]	-15%	nt
COc1cccc(-c2nnc3sc(CN4CCCCC4)cn23)c1	-38%	19%[57 µM]	13µM*	-7%	nt
CCN(CC)C(=O)c1ccccc1NC(=O)c1cccc(S(=O)(=O)N2CCC(C)CC2)c1	6%	15%	-7%[59 µM]	-8%	nt
CNc1nc(-c2ccc3c(c2)CCN3C(=O)c2ccccc2F)cs1	50µM*	?	50µM*	?	-3%
SMILES	BAZ2B inh	HP1b chromo inh	G9a block	JMJD2A Tudor	L3MBTL1 inh
Cc1nn(C(C)C(=O)NCCc2ccco2)c(=O)c2nn(-c3ccccc3)c(C)c12 (centres undefined)	-18%	1%	33%	79µM*	nt
CC(c1ccc(F)cc1)n1cc(C(=O)NCc2ccccn2)nn1 (centres undefined)	-1%	60%	8%	-7%	14%
COc1ccc(C2=NO[C@@H]3C(=O)N(c4ccc(C)cc4C)C(=O)[C@H]23)cc1OC	-3%	57%	13µM*	?	5%
CCCCCn1c(C(C)NC(=O)c2ccccc2)nc2ccccc21 (centres undefined)	5%	22%	7%[59 µM]	-11%	nt
COc1cc(C(=O)N/N=C/c2ccc3c(c2)c2ccccc2n3C)ccc1O	-23%	10%	22%	-14%	nt
COc1ccc(/C=N/NC(C)(C)C)c(OC)c1	?	17%	13µM*	-17%	0%
O=C(O)CCn1cc(/C=C2\NC(=S)N(c3ccccc3)C2=O)c(-c2ccc(Br)cc2)n1	nt	1%	20µM*	?	-6%
CCOC(=O)C1=C(C)N=c2s/c(=C/c3ccc(OCC(=O)O)cc3)c(=O)n2C1c1ccc(OC)cc1OC (centres undefined)	35µM*	-9%	50µM*	50µM*	-7%
COc1ccc(Cn2cc(C(=O)c3ccc(C)c(C)c3)c(=O)c3ccccc32)cc1	-26%	17%	-24%[59 µM]	-19%	nt
O=C(NCc1ccc(F)cc1)c1cnc2n(c1=O)CCS2	-2%	24%	?	-21%	nt
Nc1cc(-c2ccc(Br)cc2)nn1S(=O)(=O)c1cccc2nsnc12	?	-13%	?	?	nt
CN(C)C(=O)/N=N/C(=O)N(C)C	nt	nt	2.7µM*	nt	nt
Cc1c(NC(=O)c2cn3ccccc3n2)cccc1-n1cnnn1	-11%	14%	?	20µM*	-1%
COc1ccc(NC(=O)c2oc3ccccc3c2NC(=O)Cc2coc3cc(C)ccc23)cc1	-7%	36%	-4%[59 µM]	-16%	nt
CCCC/C=C/[C@H](c1ccccc1)[C@H](CO)Cc1ccccc1	nt	147%	nt	90%	nt
COc1cccc(NC(=O)Cn2nnc(-c3nc(-c4ccccc4)no3)c2N)c1	-31%	1%	-43%[59 µM]	-24%	nt
COc1ccc(CCNC(=O)C2CC2)cc1OC	nt	14%	?	1%	-1%
CCOC(=O)CSc1nc2cc3c(cc2c(=O)n1CCCC(=O)NCCc1ccc(OC)c(OC)c1)OCO3	-3%	47%	-4%[59 µM]	-8%	nt
CN1C(=O)C(N=Nc2ccc([N+](=O)[O-])cc2)SC1=S (centres undefined)	nt	?	nt	22µM*	nt
CC(C)(C)c1nnc(NC(=O)C2CC(=O)N(CCc3ccc(F)cc3)C2)s1 (centres undefined)	8%	-16%	32µM*	-16%	nt
Cc1ccc(S(=O)(=O)N2CCCCC2)cc1NC(=O)c1ccc(Cl)nc1	5%	27%	2%[59 µM]	-17%	-2%
COc1ccc(N=NC2=C(O)CC(C)(C)CC2=O)cc1	?	9%	nt	-18%	-1%
COC(=O)c1cc2sccc2n1Cc1nc(-c2ccc(C)cc2)oc1C	-12%	18%	?	-3%	nt
Cc1ccccc1CN1C(=O)[C@H]2Cc3c([nH]c4ccccc34)C(C)(C)N2C1=O	nt	21%	nt	-8%	nt
N#C/C(=C/c1ccccc1)C(=O)NCc1ccccc1	-15%	19%	-8%[59 µM]	-6%	2%
Clc1ccccc1Cn1cccc1C1=NC(Cc2ccccc2)CO1 (centres undefined)	nt	78%	47%[59 µM]	14%	nt

Compound activity deposited in PubChem by National Center for Advancing Translational Sciences (NCATS).
